# Inconclusive results are not listed. Where a call stands in place of a potency, no number is given. Activity calls are given as the source filed them. Calls come from the whole dose curve; as a rule, active = well fitted inhibition curve with a large enough effect; inconclusive = small, poorly fitted or top-dose-only effect; inactive = flat fitted curve, though single readings scatter.
# Biological target: Calcium and integrin-binding protein 1 (Homo sapiens) (UniProt Q99828)
# Experiment: Primary qHTS for Identification of Calcium Integrin Binding Protein 1 (CIB1) Competitor (AID 1508620);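 note: GST tagged CIB1 binding a fluorescein labelled alphaIIb integrin peptide tracer; top concentration of the series differs between compounds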
# Details: CIB1-GST / FITC-alphaIIb peptide fluorescence polarization; series mostly up to 114 µM
# How it was run: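 CIB1-GST (1 uM final) and compound incubated 15 min at room temperature before adding FITC-alphaIIb peptide tracer (100 nM final). Competition for binding read by fluorescence polarization (ex 480, em 540) after another 15 min at room temperature.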
# Sequence of Calcium and integrin-binding protein 1 (Homo sapiens) (Q99828 whole entry, looked up): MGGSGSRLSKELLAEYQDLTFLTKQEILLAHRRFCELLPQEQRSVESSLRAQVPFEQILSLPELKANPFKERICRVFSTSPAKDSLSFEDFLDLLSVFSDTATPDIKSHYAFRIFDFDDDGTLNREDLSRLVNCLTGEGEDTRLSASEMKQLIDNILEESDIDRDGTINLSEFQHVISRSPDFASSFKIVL
row,Compound,Potency
1,COC(=O)c1sc2c(c1-c1nc3ccccc3s1)CCNC2,inactive
2,Cc1cc2c(s1)c1cnn(Cc3cccc(F)c3F)c(=O)c1n2C,inactive
3,Oc1c(C(Nc2ccccn2)c2ccccc2)cc(Cl)c2cccnc12 (stereo not given),inactive
4,COc1ccccc1N1C(=O)c2ccccc2C1=O,inactive
5,Cc1cc(CNc2ncnc3ccc(-c4ccc5c(c4)OCO5)cc23)c(C)o1,inactive
6,CN(C)c1ccc(/C=C/C(=O)Nc2cccc([S+](=O)([O-])Nc3ccccc3F)c2)cc1,inactive
7,O=C(Cn1ncccc1=O)NCCc1ccccc1,inactive
8,CCN1CCN(C(=S)c2ccc(O)cc2)CC1,inactive
9,CC(=O)Nc1ccc(S(=O)(=O)N2CCN(c3ccc(C(C)=O)cc3)CC2)cc1,inactive
10,O=C(O)c1ccc2c(c1)C(=O)N([C@H](Cc1ccc(C(F)(F)F)cc1)C(=O)O)C2=O,inactive
11,COc1ccc(C2Nc3ccccc3C(=O)N2Cc2cccs2)cc1COc1c(C)cc(NC(C)=O)cc1C (stereo not given),inactive
12,COc1ccc(-c2csc(N3CCC(C(N)=O)CC3)n2)cc1,inactive
13,Fc1cc(Nc2nc(-c3ccncc3)nc3ccccc23)ccc1-c1ccc(F)c(F)c1F,inactive
14,COc1ccc(C2c3c(nc(CCCc4ccccc4)[nH]c3=O)Oc3ccc4ccccc4c32)cc1OC (stereo not given),inactive
15,Cc1ccc(NS(=O)(=O)c2ccc3c(ccn3C)c2)cc1C,inactive
16,O=C1c2ccccc2C(=O)N1c1cccc2cnccc12,inactive
17,CC(=O)Nc1sc2c(c1-c1ccc(C)cc1)CCNC2,inactive
18,Cc1ccc(OCCn2c(CCNC(=O)c3ccncc3)nc3ccccc32)cc1,inactive
19,O=C(NCc1ccccc1)n1cc(P(=S)(c2ccccc2)c2ccccc2)c2ccccc21,inactive
20,Cc1cc(C)nc(NC(=S)N2CCN(c3nnc(C(F)(F)F)s3)CC2)c1,inactive

row,Compound,Potency
1,COc1ccccc1CNc1ccc(S(=O)(=O)Nc2nccs2)cc1,inactive
2,O=C1CCc2cc(Cl)c(S(=O)(=O)Nc3ccc(Cl)c(Cl)c3)cc2N1,inactive
3,Cc1cccc(C)c1SC1=NS(=O)(=O)c2ccccc21,inactive
4,COc1cccc(C2=Nn3c(nnc3-c3ccccc3OC)SC2)c1,inactive
5,COC(=O)c1ccc(O)c2ncc(-c3ccc(C(=O)N4CCN(C)CC4)cc3)cc12,inactive
6,CC(C)(C)c1ccc(C(=O)NCC(=O)OC(C(=O)Nc2cc(C(F)(F)F)ccc2Cl)c2ccccc2)cc1 (stereo not given),inactive
7,COc1cc(-c2ccc3ncnc(N(C)Cc4csc(C)n4)c3c2)cc(OC)c1OC,inactive
8,Cc1cnc(-c2ccccc2OC(C)C)nc1NCc1ccc(-n2ccnn2)cc1,inactive
9,CC(=O)Nc1ccc(S(=O)(=O)Nc2ccc(C)c(C)c2)cc1,inactive
10,S=C(NCCCc1cnc[nH]1)NCCN(Cc1ccc(Cl)c(Cl)c1)c1ccc(Br)cn1,inactive
11,COc1cccc(-c2nc3cc(NC(=O)c4ccc(C)c([N+](=O)[O-])c4)ccc3o2)c1,inactive
12,O=c1c(Nc2ccc(Br)c(Br)c2)c(Nc2nnc(-c3ccncc3)s2)c1=O,inactive
13,COc1cc(F)c(S(=O)(=O)N2CCN(S(=O)(=O)c3ccc(N)cc3)CC2)c(F)c1,inactive
14,COc1ccc(C2c3c(ncn(CCN4CCOCC4)c3=N)Oc3ccc4ccccc4c32)cc1 (stereo not given),inactive
15,O=C(CNC(=O)c1ccc2cc[nH]c2c1)OC(C(=O)Nc1cc(C(F)(F)F)ccc1Cl)c1ccccc1 (stereo not given),inactive
16,COc1cccc(-c2ccc(=O)n(CC(=O)NCCc3ccccc3)n2)c1,inactive
17,COc1ccc([S+](=O)([O-])N2CCN([S+](=O)([O-])c3ccc4c(c3)OCCO4)CC2)c(OC)c1,inactive
18,CCOc1ccc(CCNC(=O)c2cc3sccc3n2Cc2ccncc2)cc1OCC,inactive
19,O=c1c2ccccc2nc2sc(Nc3cccc(-c4ccncc4)c3)nn12,inactive
20,COc1ccc(-c2nnc3n2N=C(c2cc(OC)ccc2OC)CS3)cc1,inactive
